Results from the supplement of paper PMC11732987, “Enantioselective OTUD7B fragment discovery through chemoproteomics screening and high-throughput optimisation” (Communications Chemistry, 2025).

Legend:
Test in all cases: log2 ratio of Biotin-Ahx-Ub-VS probe labelling (fragment/DMSO); higher = less target engagement (more negative = stronger competition), active = hit call of the paper (q ≤ 0.05, log2 ratio ≤ -1)
Conditions in all cases: compound concentration: 200 uM; treatment time: 3 h
[1] = molecular target: T1, USP19 (UniProt O94966)
T1 sequence (whole entry): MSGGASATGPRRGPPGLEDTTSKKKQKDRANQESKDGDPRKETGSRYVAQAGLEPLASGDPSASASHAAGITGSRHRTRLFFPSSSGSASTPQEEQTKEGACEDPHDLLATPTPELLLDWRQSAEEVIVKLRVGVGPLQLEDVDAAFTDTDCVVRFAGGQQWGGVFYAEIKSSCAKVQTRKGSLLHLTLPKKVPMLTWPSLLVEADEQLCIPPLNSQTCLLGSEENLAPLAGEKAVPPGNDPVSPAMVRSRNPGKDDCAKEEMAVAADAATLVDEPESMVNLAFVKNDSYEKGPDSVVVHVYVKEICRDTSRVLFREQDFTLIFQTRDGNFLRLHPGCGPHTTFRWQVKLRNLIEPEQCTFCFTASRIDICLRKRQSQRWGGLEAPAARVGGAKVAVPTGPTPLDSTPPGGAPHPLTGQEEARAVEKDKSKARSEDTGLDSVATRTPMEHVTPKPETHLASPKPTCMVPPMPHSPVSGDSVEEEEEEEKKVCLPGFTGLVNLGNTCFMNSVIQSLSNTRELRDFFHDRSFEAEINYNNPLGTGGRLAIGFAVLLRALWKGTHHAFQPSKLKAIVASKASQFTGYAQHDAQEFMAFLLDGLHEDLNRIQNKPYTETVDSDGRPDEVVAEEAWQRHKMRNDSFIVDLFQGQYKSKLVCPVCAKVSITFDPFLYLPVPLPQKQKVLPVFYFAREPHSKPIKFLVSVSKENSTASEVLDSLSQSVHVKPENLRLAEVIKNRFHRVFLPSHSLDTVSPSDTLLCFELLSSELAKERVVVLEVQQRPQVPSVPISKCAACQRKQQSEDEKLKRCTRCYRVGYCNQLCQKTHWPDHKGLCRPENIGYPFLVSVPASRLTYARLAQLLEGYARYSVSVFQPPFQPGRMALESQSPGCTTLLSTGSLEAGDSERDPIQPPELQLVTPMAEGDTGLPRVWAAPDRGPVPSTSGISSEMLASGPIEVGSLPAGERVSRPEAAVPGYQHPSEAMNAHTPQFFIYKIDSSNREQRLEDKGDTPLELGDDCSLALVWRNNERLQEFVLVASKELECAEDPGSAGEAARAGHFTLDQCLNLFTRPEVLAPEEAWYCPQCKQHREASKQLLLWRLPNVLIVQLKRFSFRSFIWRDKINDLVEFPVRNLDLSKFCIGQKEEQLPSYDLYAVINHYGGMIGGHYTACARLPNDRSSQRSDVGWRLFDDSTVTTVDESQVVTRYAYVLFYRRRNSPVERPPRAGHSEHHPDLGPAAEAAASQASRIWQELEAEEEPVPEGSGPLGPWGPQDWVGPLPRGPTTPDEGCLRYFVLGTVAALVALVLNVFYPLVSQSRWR
Outline: (§1)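 HEK293T lysate, 495 µg per sample in Tris/CHAPS/IGEPAL buffer with protease inhibitors, was treated in triplicate with fragment at 200 µM or vehicle for 3 h and then with Biotin-Ahx-Ub-VS at 0.5 µM final for 1 h. Labelled DUBs were NeutrAvidin-enriched, digested with LysC and trypsin, and run by diaPASEF LC-MS/MS. Spectronaut label-free quantities were global-median-normalised, and values are average log2 fragment/vehicle ratios by unpaired t-test on proteins with ≥2 unique peptides.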

[2] = molecular target: USP24 (UniProt Q9UPU5)
Outline: as §1

[3] = molecular target: T2, USP25 (UniProt Q9UHP3)
T2 sequence (whole entry): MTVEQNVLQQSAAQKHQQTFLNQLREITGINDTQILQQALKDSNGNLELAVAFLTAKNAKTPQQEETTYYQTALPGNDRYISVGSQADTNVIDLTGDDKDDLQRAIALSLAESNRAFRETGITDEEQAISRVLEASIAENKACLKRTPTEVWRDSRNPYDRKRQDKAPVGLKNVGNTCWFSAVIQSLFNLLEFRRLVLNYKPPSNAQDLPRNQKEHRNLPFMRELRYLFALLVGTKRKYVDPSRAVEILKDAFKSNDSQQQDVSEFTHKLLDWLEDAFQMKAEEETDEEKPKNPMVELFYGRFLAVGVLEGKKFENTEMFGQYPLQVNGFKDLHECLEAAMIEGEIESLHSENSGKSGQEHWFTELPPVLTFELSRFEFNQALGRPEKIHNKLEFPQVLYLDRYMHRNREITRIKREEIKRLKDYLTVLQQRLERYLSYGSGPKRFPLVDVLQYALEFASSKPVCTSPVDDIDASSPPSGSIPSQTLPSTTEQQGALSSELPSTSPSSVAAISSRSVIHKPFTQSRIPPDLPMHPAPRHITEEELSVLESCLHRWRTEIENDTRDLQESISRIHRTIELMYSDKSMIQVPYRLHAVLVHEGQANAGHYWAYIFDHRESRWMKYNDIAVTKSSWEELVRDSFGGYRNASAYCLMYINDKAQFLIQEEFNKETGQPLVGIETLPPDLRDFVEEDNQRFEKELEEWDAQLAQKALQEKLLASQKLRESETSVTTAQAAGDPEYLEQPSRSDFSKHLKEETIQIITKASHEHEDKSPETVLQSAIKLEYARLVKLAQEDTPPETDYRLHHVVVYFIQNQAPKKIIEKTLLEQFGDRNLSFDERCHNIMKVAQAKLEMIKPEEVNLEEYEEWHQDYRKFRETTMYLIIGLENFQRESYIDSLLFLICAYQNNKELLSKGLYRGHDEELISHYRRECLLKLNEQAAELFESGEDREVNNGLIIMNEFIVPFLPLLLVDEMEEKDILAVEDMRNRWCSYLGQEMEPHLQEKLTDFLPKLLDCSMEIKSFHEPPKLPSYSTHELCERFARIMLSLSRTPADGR
Outline: as §1

[4] = molecular target: T3, USP28 (UniProt Q96RU2)
T3 sequence (whole entry): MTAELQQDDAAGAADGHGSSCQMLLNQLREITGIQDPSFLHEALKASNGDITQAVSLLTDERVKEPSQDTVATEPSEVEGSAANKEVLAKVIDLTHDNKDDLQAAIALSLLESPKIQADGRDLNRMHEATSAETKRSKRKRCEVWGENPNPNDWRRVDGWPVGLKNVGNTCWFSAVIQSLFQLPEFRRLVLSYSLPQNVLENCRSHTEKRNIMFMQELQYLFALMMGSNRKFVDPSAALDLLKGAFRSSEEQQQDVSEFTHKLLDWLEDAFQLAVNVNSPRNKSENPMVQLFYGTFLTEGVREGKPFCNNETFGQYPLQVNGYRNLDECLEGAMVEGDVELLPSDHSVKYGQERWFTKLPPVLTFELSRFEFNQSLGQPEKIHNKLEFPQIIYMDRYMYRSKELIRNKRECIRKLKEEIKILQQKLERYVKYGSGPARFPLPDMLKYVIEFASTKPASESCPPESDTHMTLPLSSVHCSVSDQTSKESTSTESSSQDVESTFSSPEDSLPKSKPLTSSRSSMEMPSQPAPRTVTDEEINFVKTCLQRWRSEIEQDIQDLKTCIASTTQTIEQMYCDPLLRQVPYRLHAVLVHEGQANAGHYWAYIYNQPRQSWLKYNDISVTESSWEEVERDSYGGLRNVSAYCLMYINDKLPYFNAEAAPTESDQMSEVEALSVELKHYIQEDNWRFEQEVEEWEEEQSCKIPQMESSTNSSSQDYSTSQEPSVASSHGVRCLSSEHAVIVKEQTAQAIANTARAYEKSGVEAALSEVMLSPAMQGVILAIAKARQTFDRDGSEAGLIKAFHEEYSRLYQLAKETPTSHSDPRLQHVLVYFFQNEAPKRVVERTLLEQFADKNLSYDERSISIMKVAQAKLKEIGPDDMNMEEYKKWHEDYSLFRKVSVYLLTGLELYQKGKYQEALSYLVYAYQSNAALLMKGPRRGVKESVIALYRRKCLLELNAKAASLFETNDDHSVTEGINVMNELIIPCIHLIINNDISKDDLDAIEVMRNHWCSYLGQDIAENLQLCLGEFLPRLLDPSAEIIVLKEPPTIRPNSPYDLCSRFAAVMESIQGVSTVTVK
Outline: as §1

Measured: log2 ratio of Biotin-Ahx-Ub-VS probe labelling

Chain of USP24 (Q9UPU5 whole entry): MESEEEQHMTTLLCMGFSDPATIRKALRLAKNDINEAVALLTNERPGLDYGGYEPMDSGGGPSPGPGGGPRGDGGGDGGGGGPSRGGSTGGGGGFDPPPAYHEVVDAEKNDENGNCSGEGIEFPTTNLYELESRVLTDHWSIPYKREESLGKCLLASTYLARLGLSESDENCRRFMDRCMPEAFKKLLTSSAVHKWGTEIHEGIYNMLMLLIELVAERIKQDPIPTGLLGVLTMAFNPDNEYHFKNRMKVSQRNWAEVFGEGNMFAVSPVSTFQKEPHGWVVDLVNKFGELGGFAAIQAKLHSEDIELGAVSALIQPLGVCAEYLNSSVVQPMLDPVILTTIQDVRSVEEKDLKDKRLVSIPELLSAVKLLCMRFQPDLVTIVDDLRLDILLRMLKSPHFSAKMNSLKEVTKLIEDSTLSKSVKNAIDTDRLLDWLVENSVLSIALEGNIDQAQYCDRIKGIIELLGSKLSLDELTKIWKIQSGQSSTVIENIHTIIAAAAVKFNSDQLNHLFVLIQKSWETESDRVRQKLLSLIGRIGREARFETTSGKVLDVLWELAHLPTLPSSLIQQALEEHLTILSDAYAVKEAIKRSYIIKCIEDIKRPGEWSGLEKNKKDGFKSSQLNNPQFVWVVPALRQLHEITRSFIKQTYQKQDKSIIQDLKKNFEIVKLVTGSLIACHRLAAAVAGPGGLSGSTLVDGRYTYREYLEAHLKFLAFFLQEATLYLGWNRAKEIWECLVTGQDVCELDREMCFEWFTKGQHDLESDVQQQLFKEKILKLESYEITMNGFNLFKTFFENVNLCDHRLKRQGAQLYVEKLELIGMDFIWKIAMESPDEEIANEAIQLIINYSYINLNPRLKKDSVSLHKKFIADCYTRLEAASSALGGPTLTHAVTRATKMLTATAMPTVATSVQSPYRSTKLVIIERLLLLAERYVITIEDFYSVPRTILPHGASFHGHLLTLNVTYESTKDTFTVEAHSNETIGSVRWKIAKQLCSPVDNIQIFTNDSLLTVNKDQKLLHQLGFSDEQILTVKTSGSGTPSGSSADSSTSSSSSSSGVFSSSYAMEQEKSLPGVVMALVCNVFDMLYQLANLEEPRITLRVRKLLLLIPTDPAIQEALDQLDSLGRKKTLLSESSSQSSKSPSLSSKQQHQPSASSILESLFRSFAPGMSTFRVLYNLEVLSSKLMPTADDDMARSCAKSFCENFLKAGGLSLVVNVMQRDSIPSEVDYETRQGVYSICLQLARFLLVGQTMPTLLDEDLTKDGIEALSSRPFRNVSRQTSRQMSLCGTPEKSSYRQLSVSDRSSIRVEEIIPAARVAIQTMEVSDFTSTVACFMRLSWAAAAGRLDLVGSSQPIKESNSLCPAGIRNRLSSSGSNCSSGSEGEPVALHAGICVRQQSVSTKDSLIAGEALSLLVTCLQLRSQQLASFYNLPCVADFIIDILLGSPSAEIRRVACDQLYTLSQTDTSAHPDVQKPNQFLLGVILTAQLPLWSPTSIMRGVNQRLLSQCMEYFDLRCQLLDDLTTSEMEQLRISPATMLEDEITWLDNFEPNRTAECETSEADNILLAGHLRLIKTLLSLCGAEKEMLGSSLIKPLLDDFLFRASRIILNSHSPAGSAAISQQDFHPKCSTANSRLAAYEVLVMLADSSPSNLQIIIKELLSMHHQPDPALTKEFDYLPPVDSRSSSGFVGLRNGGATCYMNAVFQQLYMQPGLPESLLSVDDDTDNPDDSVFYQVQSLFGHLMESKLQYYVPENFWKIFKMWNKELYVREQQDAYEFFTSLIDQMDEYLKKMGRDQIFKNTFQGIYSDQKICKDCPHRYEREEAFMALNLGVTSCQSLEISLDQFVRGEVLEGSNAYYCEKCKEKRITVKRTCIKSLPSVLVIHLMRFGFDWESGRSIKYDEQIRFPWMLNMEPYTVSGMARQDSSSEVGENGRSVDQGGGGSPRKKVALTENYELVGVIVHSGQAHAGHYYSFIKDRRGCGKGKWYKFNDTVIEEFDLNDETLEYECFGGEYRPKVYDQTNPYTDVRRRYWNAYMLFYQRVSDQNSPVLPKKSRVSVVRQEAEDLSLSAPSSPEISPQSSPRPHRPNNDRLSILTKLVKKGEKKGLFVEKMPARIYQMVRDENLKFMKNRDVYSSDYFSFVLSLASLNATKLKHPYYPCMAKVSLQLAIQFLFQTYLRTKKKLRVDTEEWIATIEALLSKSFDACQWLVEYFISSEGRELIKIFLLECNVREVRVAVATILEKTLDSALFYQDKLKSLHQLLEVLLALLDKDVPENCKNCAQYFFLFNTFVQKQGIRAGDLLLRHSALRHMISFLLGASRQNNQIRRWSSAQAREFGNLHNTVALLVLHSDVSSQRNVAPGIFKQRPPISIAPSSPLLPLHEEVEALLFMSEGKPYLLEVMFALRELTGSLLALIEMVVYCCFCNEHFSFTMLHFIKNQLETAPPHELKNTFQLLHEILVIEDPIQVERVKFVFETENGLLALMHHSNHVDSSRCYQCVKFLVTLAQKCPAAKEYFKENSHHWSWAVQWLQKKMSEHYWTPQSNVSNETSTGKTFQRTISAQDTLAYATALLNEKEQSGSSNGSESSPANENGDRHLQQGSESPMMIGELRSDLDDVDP

CC(O)CC1CCN(C(=O)CCl)CC1 (centres undefined)
inactive: [1] -0.322 | [2] -0.234 | [3] -0.398 | [4] -0.223
